Hits are enriched below; roughly 18% of the tested compounds scored in any of these assays.
DT40 TDP1 CPT – growth inhibition of DT40 Tdp1-/-;hTDP1 cells with camptothecin (screen for TDP1 inhibitors); chicken DT40 Tdp1-/-;hTDP1 cells + 20 nM CPT, ATP luminescence, 48 h; Potency, µM (highest dose often 46.2 µM), inactives show at the top dose activity change, negative = growth inhibition, most hits filed as inhibitors; actives 12% (n = 420,000); AID 686979; note: potency is the fitted concentration of half-maximal effect; % is set by controls: 0 for no effect and ±100 for the full control effect; nearly all actives have a fitted effect of over 55% in size
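Cell growth measured by CellTiter-Glo luminescence after a minimum 48 h, 37 C compound exposure with 20 nM CPT in Tdp1-knockout DT40 cells stably expressing hTDP1, seeded 400/well; qHTS titration format.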
TDP1 cell noCPT – qHTS for Inhibitors of human tyrosyl-DNA phosphodiesterase 1 (TDP1): qHTS in cells in absence of CPT | DT40 Tdp1-/- hTDP1 cells, no CPT, ATP luminescence, 48 h | Potency, µM (titrated, usually from 46.2 µM), without a hit: at the top dose activity change, negative = growth inhibition, actives largely listed as inhibitors | actives 15% (n = 420,000) | AID 686978, 2013; note: potency is the fitted concentration of half-maximal effect; % is set by controls: 0 for no effect and ±100 for the full control effect; nearly all actives have a fitted effect of over 55% in size
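Chicken DT40 Tdp1-/- cells complemented with human TDP1, screened without camptothecin (DMSO vehicle only), 400 cells/well. Compounds pin-transferred, cells incubated at 37 °C for at least 48 hr. Growth read as ATP-dependent luminescence (CellTiter-Glo, 30 min at RT).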
TDP1 block – blocks human tyrosyl-DNA phosphodiesterase 1 | Q9NUW8 | recombinant TDP1, AlphaScreen DNA substrate cleavage | Potency, µM (doses to about 130 µM), without a hit: at the top dose activity change, negative = inhibition, most hits filed as inhibitors | actives 0.28% (n = 350,000); note: potency is the fitted concentration of half-maximal effect; % is set by controls: 0 for no effect and ±100 for the full control effect; nearly all actives have a fitted effect of over 40% in size
Target sequence (Q9NUW8 whole entry, looked up): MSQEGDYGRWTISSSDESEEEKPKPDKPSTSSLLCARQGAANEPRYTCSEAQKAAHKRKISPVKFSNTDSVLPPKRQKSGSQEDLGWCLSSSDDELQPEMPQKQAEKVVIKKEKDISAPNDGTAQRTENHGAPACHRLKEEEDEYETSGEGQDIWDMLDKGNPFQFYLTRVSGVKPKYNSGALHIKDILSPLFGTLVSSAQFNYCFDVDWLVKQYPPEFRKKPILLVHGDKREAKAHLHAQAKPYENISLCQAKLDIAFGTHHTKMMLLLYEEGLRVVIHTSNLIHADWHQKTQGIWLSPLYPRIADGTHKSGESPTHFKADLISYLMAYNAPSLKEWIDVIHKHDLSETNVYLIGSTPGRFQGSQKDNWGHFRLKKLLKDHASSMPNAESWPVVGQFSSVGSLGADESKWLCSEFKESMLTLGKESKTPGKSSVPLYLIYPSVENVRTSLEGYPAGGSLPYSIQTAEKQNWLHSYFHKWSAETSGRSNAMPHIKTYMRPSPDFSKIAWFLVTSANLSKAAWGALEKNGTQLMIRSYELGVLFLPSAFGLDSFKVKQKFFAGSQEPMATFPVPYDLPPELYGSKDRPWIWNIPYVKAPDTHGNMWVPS
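Tdp1 1 nM final; 15 min RT w/ cpd; substrate 15 nM, 5 min; beads 10 ug/ml, 10 min; AlphaScreen read. Neg ctrl: no enzyme.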
HepG2 tox – counter-screen for TGF-b inhibitors: cytotoxicity in HepG2 cells; HepG2 CAGA-GFP viability, ATP luminescence, 18 h; Potency, µM (top dose mostly 46.1 µM), without a hit: top-dose activity change, negative = cytotoxicity, hits mostly cytotoxic; actives 0.76% (n = 410,000); note: potency is the fitted concentration of half-maximal effect
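HepG2 CAGA-GFP cells (1000/well, DMEM with 1% FBS) received compound, then TGF-beta at 500 pg/mL final, and were incubated 18 hours at 37 degrees C. Viability was read by CellTiter-Glo luminescence. Media-only wells were set as complete cell-killing and DMSO as no toxicity.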
TGFb inhibitor – inhibitors of TGF-b signaling; actives 1.2% (n = 410,000); Potency, µM (highest dose often 46.1 µM), for the others: at the top dose activity, negative = inhibition, most hits filed as inhibitors; HepG2 CAGA-GFP TGF-b/SMAD3 reporter, GFP fluorescence, 18 h; TGF-beta stimulated, 500 pg/mL final; note: potency is the fitted concentration of half-maximal effect; % is set by controls: 0 for no effect and ±100 for the full control effect; nearly all actives have a fitted effect of over 65% in size
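First, reporter cells (HEPG2 CAGA-GFP) rested 2 h at 37 degrees C. Next, compounds were pinned in and TGF-beta added to 500 pg/mL final. After 18 h, GFP was imaged per cell and summed per well.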
IL1B secr inh – inhibitors of inflammasome signaling (IL-1 beta secretion). THP-1 LPS/ATP IL-1B secretion, AlphaLISA, 16 h; hits give low values. activity change, % at 57.5 µM. actives 4.7% (n = 360,000); in the data active = activity change below about -50%; inconclusive = mostly about -30% to -49%; note: % is set by controls: 0 for no effect and ±100 for the full control effect
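Secreted IL-1B measured by AlphaLISA bead assay after 16 h compound exposure of THP-1 cells; compounds (final up to 57.5 uM) added 1 h before LPS (250 ng/mL) and ATP (1.25 mM) stimulation; lower signal means less secretion.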
Active calls of the source: *; [ ] = remark or other dose. Unless noted, calls come from the whole dose curve; as a rule, active = well fitted curve in the direction sought with a large enough effect; inconclusive = small, poorly fitted or top-dose-only effect, or another doubt; inactive = no such curve, though single readings can be large; an effect the other way counts as inactive or inconclusive.

How did O=[N+]([O-])/C(=C\Nc1ccc(F)cc1F)S(=O)(=O)c1ccccc1 do in these assays?
DT40 TDP1 CPT: -6.2%; TDP1 cell noCPT: -5.7%; HepG2 tox: 6.9%; TGFb inhibitor: -1.3%; IL1B secr inh: -12.0

What do the screens show for `COc1ccc(Nc2oc(-c3ccccc3)nc2C#N)cc1`?
DT40 TDP1 CPT: -12.8%; TDP1 cell noCPT: 1.9%; TDP1 block: 3.1%; HepG2 tox: -10.8%; TGFb inhibitor: inconclusive; IL1B secr inh: inconclusive

How did COc1cccc(NC(=O)Cn2c(=O)ccc3cc(S(=O)(=O)N4CCC(C)CC4)ccc32)c1 do in these assays?
DT40 TDP1 CPT: 18.4µM*; TDP1 cell noCPT: 16.4µM*; TDP1 block: 5.5%; HepG2 tox: -19.5%; TGFb inhibitor: -2.5%

Results for O=C(Nc1cccnc1)c1ccc(COc2ccccc2Br)o1 ?
DT40 TDP1 CPT: inconclusive; TDP1 cell noCPT: inconclusive; TDP1 block: 2.3%; HepG2 tox: -48.0%; TGFb inhibitor: 18.6%; IL1B secr inh: -11.7

How did O=C(NCc1ccccn1)c1ccc2c(=O)n(CCc3ccccc3)c(=O)[nH]c2c1 do in these assays?
DT40 TDP1 CPT: 20.6µM*; TDP1 cell noCPT: inconclusive; TDP1 block: -7.0%; HepG2 tox: -2.1%; TGFb inhibitor: 8.2%; IL1B secr inh: 0.0

What do the screens show for `O=C(NCC(c1cccnc1)N1CCc2ccccc21)c1cccc(Br)c1` (stereo not given)?
DT40 TDP1 CPT: inconclusive; TDP1 cell noCPT: 13µM*; TDP1 block: 5.2%; HepG2 tox: -31.4%; TGFb inhibitor: inconclusive

How did COc1ccc(NC(=O)Cn2nc(-c3ccccc3)c3cnc4ccc(C)cc4c32)cc1 do in these assays?
DT40 TDP1 CPT: inconclusive; TDP1 cell noCPT: inconclusive; TDP1 block: 1.9%; HepG2 tox: -1.6%; TGFb inhibitor: -1.0%

Results for CN(C)c1ccc(Nc2nc(N)c3ccccc3n2)cc1 ?
DT40 TDP1 CPT: 25.9µM*; TDP1 cell noCPT: 13µM*; HepG2 tox: 12.6µM*; TGFb inhibitor: -1.9%; IL1B secr inh: -96.4*

What do the screens show for `Cc1ccc(NC(=O)c2cc(S(=O)(=O)N3CCCCC3)ccc2N2CCOCC2)cc1`?
DT40 TDP1 CPT: -19.8%; TDP1 cell noCPT: inconclusive; HepG2 tox: 11.9%; TGFb inhibitor: 8.2%; IL1B secr inh: -20.3

How did CCc1ccc(CN(C)C(=O)CCc2nc3ccccc3n(-c3ccc(OC)cc3)c2=O)cc1 do in these assays?
DT40 TDP1 CPT: 16.4µM*; TDP1 cell noCPT: 20.6µM*; TDP1 block: 6.3%; HepG2 tox: -28.1%; TGFb inhibitor: inconclusive; IL1B secr inh: -56.4*

How did COc1ccc2oc(C(=O)Nc3ccc(S(=O)(=O)N(C)C4CCN(C)CC4)cc3)c(C)c2c1 do in these assays?
DT40 TDP1 CPT: inconclusive; TDP1 cell noCPT: 18.4µM*; TDP1 block: 2.9%; HepG2 tox: 12.6µM*; TGFb inhibitor: inconclusive; IL1B secr inh: inconclusive

How did COc1ccccc1CN1CC[C@@]2(CCCN(C(C)=O)C2)C1 do in these assays?
DT40 TDP1 CPT: 11.5%; TDP1 cell noCPT: -1.9%

What do the screens show for `CCN1CCN(c2ccc(Cl)cc2NC(=O)c2ccc(-n3nc(C)cc3C)cc2)CC1`?
DT40 TDP1 CPT: 20.6µM*; TDP1 cell noCPT: inconclusive; TDP1 block: 1.8%; HepG2 tox: 22.4µM*; TGFb inhibitor: -6.4%; IL1B secr inh: -64.0*

Results for CC(=O)c1ccc(NC(=O)CSc2nnc(NC(=O)CN3CCOCC3)s2)cc1 ?
DT40 TDP1 CPT: -0.4%; TDP1 cell noCPT: 3.9%; TDP1 block: 7.6%; HepG2 tox: -4.7%; TGFb inhibitor: -7.2%; IL1B secr inh: 6.6

What do the screens show for `COc1ccc(C)cc1Nc1nc(N)c2ccccc2n1`?
DT40 TDP1 CPT: inconclusive; TDP1 cell noCPT: inconclusive; TDP1 block: 8.8%; HepG2 tox: -17.1%; TGFb inhibitor: 0.9%; IL1B secr inh: -93.3*

Results for CC(C)NC(=O)Cn1nnc(-c2ccccc2)c1COc1ccc2ccccc2c1 ?
DT40 TDP1 CPT: 14.6µM*; TDP1 cell noCPT: inconclusive; HepG2 tox: -38.7%; TGFb inhibitor: -25.2%; IL1B secr inh: -17.6

How did COc1ccc(C(=O)Nc2nc3cc4c(cc3s2)OCO4)c(OC)c1 do in these assays?
DT40 TDP1 CPT: inconclusive; TDP1 cell noCPT: -13.8%; HepG2 tox: -0.6%; TGFb inhibitor: -0.7%; IL1B secr inh: -15.2

Results for COc1ccccc1C(=O)Nc1cccc(OCc2cc(=O)n3c4c(sc3n2)CCCC4)c1 ?
DT40 TDP1 CPT: -20.6%; TDP1 cell noCPT: -3.8%; TDP1 block: 1.3%; HepG2 tox: -3.0%; TGFb inhibitor: 10.2%

Results for CS(=O)(=O)N1CCc2cc(C(=O)N3CCN(c4ccccc4F)CC3)ccc21 ?
DT40 TDP1 CPT: inconclusive; TDP1 cell noCPT: inconclusive; TDP1 block: 5.4%; HepG2 tox: 17.5%; TGFb inhibitor: inconclusive; IL1B secr inh: -10.2

How did CC(C)NC(=O)N(C)C[C@@H]1OCc2ccccc2-c2c(n(C)c3ccccc23)C(=O)N([C@@H](C)CO)C[C@@H]1C do in these assays?
DT40 TDP1 CPT: -19.9%; TDP1 cell noCPT: inconclusive; HepG2 tox: 0.0%; TGFb inhibitor: 2.7%; IL1B secr inh: 40.1

Results for O=C(O)c1ccc(CSc2nnc(-c3ccccc3)n2-c2ccccc2)cc1 ?
DT40 TDP1 CPT: -6.4%; TDP1 cell noCPT: -0.6%; HepG2 tox: -12.2%; TGFb inhibitor: -10.6%; IL1B secr inh: 10.2

What do the screens show for `CCOC(=O)C1CCCN(CC(=O)N(C)c2c(N)n(Cc3ccccc3)c(=O)[nH]c2=O)C1` (stereo not given)?
DT40 TDP1 CPT: 3.8%; TDP1 cell noCPT: -8.4%; TDP1 block: -1.4%; HepG2 tox: 2.3%; TGFb inhibitor: 23.5%; IL1B secr inh: -14.0

What do the screens show for `O=C1[C@H]2[C@H]3[C@H](O)[C@H](O)C/C(=N/OCc4ccccc4)[C@H]3CC[C@@H]2C(=O)N1C1CCCCC1`?
TDP1 block: 9.0%[21 µM]

How did CCn1nc(C(=O)NNS(=O)(=O)c2ccc(C)cc2)c2ccccc2c1=O do in these assays?
DT40 TDP1 CPT: -3.7%; TDP1 cell noCPT: -18.1%; TDP1 block: 0.3%; HepG2 tox: 18.5%; TGFb inhibitor: 17.7%; IL1B secr inh: 23.0

How did C=CC[C@@H](CC(=O)NCCO)C(=O)NC[C@H](OC(=O)[C@@H](CC=C)Cc1ccc(F)cc1)c1ccccc1 do in these assays?
DT40 TDP1 CPT: 14.6µM*; TDP1 cell noCPT: 11.6µM*; TDP1 block: 0.5%; HepG2 tox: -19.2%; TGFb inhibitor: -20.0%; IL1B secr inh: -14.8

Assay outcomes as filed in PubChem BioAssay.
